Test results: PubChem BioAssay
Active and inactive are the calls of the source. Unless noted, the rule behind the calls is not given here.

What was measured:
[1] = tested on: Wnt5a (protein binding on small-molecule microarray); assay: Wnt5a binders on small-molecule microarray, primary screen, biophysical, 635/667 nm fluorescence (AID 1142); conditions: 635 nm fluorescence, higher = more signal;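 note: fluorescence read at 667 nm with signal to noise per printed feature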
[2] = cell viability in Huh7 cells, primary screen, cytotoxicity control for HCV replication inhibitor project, CellTiter-Glo luminescence, basal, 48 h (AID 1143); conditions: Huh7 HCV replicon, higher = more signal, called active from +8 up or from −8 down;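 note: Huh7 hepatoma cells carrying a hepatitis C replication reporter with no stimulus; test concentration not given here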
[3] = P. aeruginosa biofilm formation inhibitors, primary screen, PAO1 strain, BacTiter-Glo luminescence, LB-PBS (AID 1144); conditions: 12 h, higher = more signal
[4] = CREB reporter modulators without forskolin, primary screen, cell-based, PC12, CRE-LacZ reporter, unstimulated (AID 1145); conditions: no forskolin, luminescence, 4.5 h, higher = more signal, called active from +8 up or from −8 down
[5] = CREB reporter modulators under forskolin, primary screen, cell-based, PC12, CRE-LacZ reporter, forskolin-stimulated (AID 1146); conditions: luminescence, 4.5 h, higher = more signal, called active from +8 up or from −8 down;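 note: PC12 cells with 6xCRE LacZ reporter stimulated by forskolin 10 µM; beta-galactosidase reporter signal reflecting CREB driven transcription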
[6] = molecular target: Streptavidin (Streptomyces avidinii) (UniProt P22629); assay: streptavidin binders on small-molecule microarray, primary screen, artefact control for SMM compound annotation, biophysical, 635/667 nm fluorescence (AID 1147); conditions: streptavidin binding, higher = more signal;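 note: signal reflects streptavidin binding to arrayed compounds as a control protein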
[7] = small-molecule binders of probe aInhba, primary screen, biochemical, small-molecule microarray, 635/667 nm fluorescence (AID 1148); conditions: higher = more signal;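 note: score merges 667nm spot fluorescence with signal-to-noise for antibody binding to printed compounds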
Torsin-1A (Homo sapiens) [8] = molecular target: Torsin-1A (Homo sapiens) (UniProt O14656); assay: torsin A binders from cell lysate, primary screen, small-molecule microarray, wild-type, 635/667 nm (AID 1149); conditions: COS7 hTOR1A-WT lysate, 635 nm fluorescence, higher = more signal
Torsin-1A (Homo sapiens) [9] = molecular target: Torsin-1A (Homo sapiens) (UniProt O14656); assay: small-molecule binders of mutant TOR1A in lysate, primary screen, cell lysate, small-molecule microarray, COS7 lysate, 635/667 nm fluorescence (AID 1150); conditions: COS7 hTOR1A mutant lysate, 635 nm fluorescence, higher = more signal;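 note: score pools 667 nm emission and signal to noise measuring lysate protein binding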
[10] = tested on: Sonic hedgehog protein (Shh); assay: small-molecule binders of Shh protein, primary screen, biochemical, small-molecule microarray, 635/667 nm fluorescence (AID 1151); conditions: small-molecule microarray binding, 635 nm fluorescence; higher = more signal;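 note: Shh protein binding to compounds spotted on small-molecule microarray slides; score combines spot fluorescence intensity with signal-to-noise across triplicate slides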
[11] = E. coli DRC41 culture turbidity changes, primary screen, E. coli filamentation inducer project, strain DRC41, OD650, 48 h (AID 1152);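 note: E. coli MC1000 strain DRC41 lacking acrAB efflux pump and sulA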; conditions: E. coli DRC41 (acrAB sulA), higher = more signal, called active from +8 up or from −8 down
[12] = small-molecule binders of probe aLefty1, primary screen, biochemical, small-molecule microarray, 635/667 nm fluorescence (AID 1153); conditions: higher = more signal;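 note: score merges spot fluorescence with signal-to-noise ratio from the scanned slide images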
[13] = PSAC antagonists in infected red cells, primary screen, cell-based, P. falciparum Indochina, OD700, 1 h (AID 1154); conditions: P. falciparum Indochina infected RBC osmotic lysis, higher = more signal, called active from +8 up or from −8 down
[14] = PSAC antagonists in infected red cells, primary screen, cell-based, P. falciparum Indochina, OD700, 2 h (AID 1155);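 note: lysis reports solute entry through the parasite surface anion channel PSAC; channel blockers reduce lysis of infected cells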; conditions: P. falciparum Indochina infected erythrocytes, osmotic lysis OD700; higher = more signal, called active from +8 up or from −8 down
[15] = osmotic lysis modulators in infected erythrocytes, primary screen, PSAC antagonist project, cell-based, P. falciparum Indochina, OD700, 3 h (AID 1156); conditions: higher = more signal, called active from +8 up or from −8 down
[16] = PSAC antagonists in infected red cells, primary screen, cell-based, P. falciparum Indochina, OD700, 18 h (AID 1157); conditions: P. falciparum Indochina infected erythrocytes, osmotic lysis OD700, 18 h; higher = more signal, called active from +8 up or from −8 down
[17] = modulators of S6 phosphorylation in cells, primary screen, cell-based, A549, cytoblot, luminescence, serum-stimulated (AID 1158); conditions: A549 phospho-S6 cytoblot, 5 h, higher = more signal;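 note: serum-stimulated A549 lung adenocarcinoma cells; signal is phosphorylated S6 detected by cytoblot immunostaining with HRP secondary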
[18] = molecular target: NADPH oxidase 2 (Homo sapiens) (UniProt P04839); assay: NOX2-dependent H2O2 signal modulators, primary screen, NOX inhibitor project, cell-based, HEK293-NOX2, PMA-stimulated, Amplex Red fluorescence (AID 1159); conditions: 45 min, higher = more signal, called active from +8 up or from −8 down; note: test concentration not given here
[19] = molecular target: NADPH oxidase 4 (Homo sapiens) (UniProt Q9NPH5); assay: NOX4-dependent H2O2 signal modulators, primary screen, NOX inhibitor project, cell-based, HEK293-NOX4, tetracycline-induced, Amplex Red fluorescence (AID 1160); conditions: 45 min, higher = more signal, called active from +8 up or from −8 down
[20] = molecular target: NADPH oxidase 5 (Homo sapiens) (UniProt Q96PH1); assay: NOX5-dependent H2O2 signal modulators, primary screen, NOX inhibitor project, cell-based, HEK293-NOX5, Amplex Red fluorescence (AID 1161); conditions: HEK293-NOX5, ionomycin, 45 min, higher = more signal
Chain of NADPH oxidase 5 (Homo sapiens) (Q96PH1 whole entry, looked up): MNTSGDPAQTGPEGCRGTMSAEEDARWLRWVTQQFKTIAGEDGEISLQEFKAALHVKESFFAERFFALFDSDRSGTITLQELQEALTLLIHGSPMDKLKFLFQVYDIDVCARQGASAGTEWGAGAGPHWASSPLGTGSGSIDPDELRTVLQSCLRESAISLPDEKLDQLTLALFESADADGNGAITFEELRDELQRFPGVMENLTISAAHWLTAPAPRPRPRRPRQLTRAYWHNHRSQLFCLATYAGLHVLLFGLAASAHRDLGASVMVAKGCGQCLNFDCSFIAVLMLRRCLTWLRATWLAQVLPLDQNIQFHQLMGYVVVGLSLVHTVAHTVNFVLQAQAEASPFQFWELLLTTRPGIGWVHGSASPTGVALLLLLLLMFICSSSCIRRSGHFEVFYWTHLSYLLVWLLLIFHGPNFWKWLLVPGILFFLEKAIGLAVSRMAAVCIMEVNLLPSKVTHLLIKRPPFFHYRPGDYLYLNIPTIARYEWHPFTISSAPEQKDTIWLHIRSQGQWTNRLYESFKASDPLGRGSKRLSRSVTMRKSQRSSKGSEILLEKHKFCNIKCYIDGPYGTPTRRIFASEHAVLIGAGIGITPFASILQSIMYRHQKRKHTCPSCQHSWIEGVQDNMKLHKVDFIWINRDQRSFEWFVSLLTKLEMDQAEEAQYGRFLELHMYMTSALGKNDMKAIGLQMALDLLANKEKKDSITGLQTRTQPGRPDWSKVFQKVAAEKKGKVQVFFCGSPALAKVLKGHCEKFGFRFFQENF

Chain of NADPH oxidase 4 (Homo sapiens) (Q9NPH5 whole entry, looked up): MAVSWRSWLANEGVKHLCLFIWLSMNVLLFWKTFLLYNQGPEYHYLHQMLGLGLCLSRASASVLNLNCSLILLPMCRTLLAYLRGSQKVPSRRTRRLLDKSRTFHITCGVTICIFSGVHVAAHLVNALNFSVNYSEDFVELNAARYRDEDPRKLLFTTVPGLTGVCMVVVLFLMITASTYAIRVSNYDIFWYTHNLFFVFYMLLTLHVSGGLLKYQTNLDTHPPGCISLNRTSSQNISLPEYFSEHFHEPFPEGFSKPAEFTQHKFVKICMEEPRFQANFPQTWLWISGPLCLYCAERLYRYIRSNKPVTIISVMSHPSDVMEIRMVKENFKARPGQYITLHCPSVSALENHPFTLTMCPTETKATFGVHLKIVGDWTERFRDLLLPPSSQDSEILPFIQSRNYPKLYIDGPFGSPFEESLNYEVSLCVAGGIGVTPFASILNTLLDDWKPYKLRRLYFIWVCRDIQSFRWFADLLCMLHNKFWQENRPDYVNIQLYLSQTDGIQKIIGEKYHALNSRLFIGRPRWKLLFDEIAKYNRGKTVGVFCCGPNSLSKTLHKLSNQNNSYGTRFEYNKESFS
Chain of Streptavidin (Streptomyces avidinii) (P22629 whole entry, looked up): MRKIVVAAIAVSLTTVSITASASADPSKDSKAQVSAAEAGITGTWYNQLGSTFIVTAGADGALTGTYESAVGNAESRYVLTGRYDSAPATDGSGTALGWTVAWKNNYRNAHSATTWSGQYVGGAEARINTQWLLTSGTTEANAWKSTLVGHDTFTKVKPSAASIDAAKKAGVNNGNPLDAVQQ
Chain of NADPH oxidase 2 (Homo sapiens) (P04839 whole entry, looked up): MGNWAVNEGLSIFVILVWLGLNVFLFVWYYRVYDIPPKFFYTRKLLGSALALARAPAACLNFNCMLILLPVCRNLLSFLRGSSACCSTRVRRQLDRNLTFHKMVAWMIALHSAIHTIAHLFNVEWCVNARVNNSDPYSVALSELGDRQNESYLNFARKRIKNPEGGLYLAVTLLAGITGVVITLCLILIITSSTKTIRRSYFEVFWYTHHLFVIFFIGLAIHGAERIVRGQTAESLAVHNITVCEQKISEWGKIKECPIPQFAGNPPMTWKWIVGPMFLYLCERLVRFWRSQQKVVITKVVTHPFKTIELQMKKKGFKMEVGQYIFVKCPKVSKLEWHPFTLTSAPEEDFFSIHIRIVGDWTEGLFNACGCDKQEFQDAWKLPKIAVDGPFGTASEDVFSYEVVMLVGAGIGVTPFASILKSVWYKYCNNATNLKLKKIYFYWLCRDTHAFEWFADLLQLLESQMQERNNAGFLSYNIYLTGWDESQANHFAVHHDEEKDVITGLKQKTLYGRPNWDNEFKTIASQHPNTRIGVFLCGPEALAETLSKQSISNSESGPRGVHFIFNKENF
Chain of Torsin-1A (Homo sapiens) (O14656 whole entry, looked up): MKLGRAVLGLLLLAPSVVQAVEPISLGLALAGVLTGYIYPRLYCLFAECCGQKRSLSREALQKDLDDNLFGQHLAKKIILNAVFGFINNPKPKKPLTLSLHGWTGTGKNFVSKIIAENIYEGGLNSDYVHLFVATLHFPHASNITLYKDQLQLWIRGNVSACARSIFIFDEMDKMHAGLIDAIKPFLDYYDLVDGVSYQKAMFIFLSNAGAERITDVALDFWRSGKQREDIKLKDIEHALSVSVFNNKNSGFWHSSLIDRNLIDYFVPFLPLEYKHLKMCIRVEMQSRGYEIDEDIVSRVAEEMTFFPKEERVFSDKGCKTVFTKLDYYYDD

Row | Compound | composite z-score [1] | z-score [2] | z-score [3] | z-score [4] | z-score [5] | composite z-score [6] | composite z-score [7] | composite z-score (Torsin-1A (Homo sapiens) [8]) | composite z-score (Torsin-1A (Homo sapiens) [9]) | composite z-score [10] | z-score [11] | composite z-score [12] | z-score [13] | z-score [14] | z-score [15] | z-score [16] | z-score [17] | z-score [18] | z-score [19] | z-score [20]
1 | C=C(CCCC)/C(=C/C[C@@H](OC(C)=O)c1ccc(CO)o1)c1cnc2ccccc2c1 | 0.401 | -0.257 (inactive) | -0.134 (inactive) | 2.76 (inactive) | 0.128 (inactive) | 0.843 | 0.0536 | 1.18 | 1.13 | 1.39 | 0.105 (inactive) | 0.0077 | 9.2 (active) | 1.25 (inactive) | 2.11 (inactive) | 0.406 (inactive) | 0.509 | -0.383 (inactive) | -0.837 (inactive) | -0.426
2 | CC(=O)NCCCC[C@@H]1NC(=O)[C@H]2C[C@@H](C(=O)NCCCCCCNC(=O)CS)[C@@H](c3cccc(OCCO)c3)N2C1=O | 0.538 | 0.348 (inactive) | -0.286 (inactive) | -0.813 (inactive) | -0.78 (inactive) | -0.64 | -0.0448 | 1.43 | 1.22 | 1.32 | -0.337 (inactive) | -0.101 | 3.07 (inactive) | 0.858 (inactive) | 1.18 (inactive) | 0.448 (inactive) | -0.754 | 1.6 (inactive) | -0.667 (inactive) | 0.443
3 | C=CC1c2cc(O)c(OC)cc2CCN1C (stereo not given) | -0.148 | 0.235 (inactive) | 0.51 (inactive) | 0.182 (inactive) | -0.439 (inactive) | -0.0377 | -0.0695 | -0.45 | -0.231 | -0.881 | -0.664 (inactive) | -0.101 | 0.994 (inactive) | -0.152 (inactive) | -0.969 (inactive) | -0.214 (inactive) | -0.466 | -4.27 (inactive) | -2.63 (inactive) | -3.08
4 | COC(=O)[C@@]1(Cc2ccc(OC)cc2)[C@H]2c3cc(C(=O)N4CCCC4)n(Cc4ccc(Cl)c(C(F)(F)F)c4)c3C[C@H]2CN1C(=O)c1ccccc1 | 0.344 | -3.32 (inactive) | 0.237 (inactive) | 0.0143 (inactive) | -0.218 (inactive) | 1.59 | 0.728 | 0.557 | 1.28 | -0.152 | -0.557 (inactive) | 1.19 | 1.24 (inactive) | -0.382 (inactive) | -0.397 (inactive) | -1.17 (inactive) | 2.85 | 0.449 (inactive) | 1.28 (inactive) | -4.74
5 | COC(=O)[C@@]1(Cc2ccccc2)[C@H]2c3cc(C(=O)N(C)C)n(Cc4ccc(S(C)(=O)=O)cc4)c3C[C@H]2CN1C(=O)c1ccccc1 | 0.493 | -1.6 (inactive) | -0.361 (inactive) | 0.39 (inactive) | 1.02 (inactive) | 2.48 | 0.496 | -0.178 | 1.13 | -0.68 | -1.77 (inactive) | 0.71 | 1.5 (inactive) | 0.542 (inactive) | 1.95 (inactive) | 0.814 (inactive) | 0.393 | 1.12 (inactive) | -2.78 (inactive) | -2.6
6 | [N-]=[N+]=Nc1ccccc1C[C@@]1(C(=O)NCc2ccccc2)N=C(c2ccc(OCCCO)cc2)O[C@@H]1c1ccccc1N=[N+]=[N-] | 0.897 | -5.79 (inactive) | -0.424 (inactive) | 0.596 (inactive) | -2.3 (inactive) | 0.905 | 0.767 | 0.123 | 0.388 | 0.473 | 0.0484 (inactive) | 0.399 | 31.4 (active) | 24.3 (active) | 2.08 (inactive) | 0.984 (inactive) | 1.38 | -4.79 (inactive) | -2.16 (inactive) | -1.67
7 | COC(=O)C(CC#Cc1ccc2c(c1)[C@]1(C(=O)N2)[C@H](c2ccc(OCCO)cc2)N2[C@H](c3ccccc3)[C@H](c3ccccc3)OC(=O)[C@H]2[C@@H]1C(=O)N1CCCCCCC1)C(=O)OC | 1.33 | -1.99 (inactive) | -1.14 (inactive) | 0.622 (inactive) | -0.159 (inactive) | 2.97 | 1.88 | 2.01 | 1.9 | 0.582 | -0.598 (inactive) | 2.67 | 7.3 (inactive) | 1.59 (inactive) | 0.309 (inactive) | 0.712 (inactive) | -0.173 | 0.783 (inactive) | 0.196 (inactive) | 1.44
8 | COC(=O)C(CC#Cc1ccc2c(c1)[C@]1(C(=O)N2)[C@H](c2ccccc2OCCO)N2[C@H](c3ccccc3)[C@H](c3ccccc3)OC(=O)[C@H]2[C@@H]1C(=O)N1CCc2cc(OC)c(OC)cc2C1)C(=O)OC | 0.237 | -3.09 (inactive) | -0.888 (inactive) | -0.0515 (inactive) | 0.509 (inactive) | 1.11 | -0.138 | 0.757 | 0.674 | 1.82 | 0.447 (inactive) | 0.0215 | 3.28 (inactive) | 2.24 (inactive) | 2.54 (inactive) | 1.25 (inactive) | -0.033 | 1.74 (inactive) | 1.52 (inactive) | 1.73
